p53 reactivation = re-activators of mutant p53; H1299 p53-A138V BP100-luciferase reporter, luminescence, 24 h; Potency, µM (titrated, usually from 92.2 µM), for the others: at the highest dose activity change, positive = activation, actives largely listed as activators; 0.063% of 320,000 active; also: % of control where 0% means no effect; nearly all actives have a fitted effect of over 45% in size
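p53-null H1299 cells stably carrying temperature-sensitive p53-A138V and a BP100-luciferase reporter were pinned with compounds (4-point, 1:5 series) and held 24 hrs at 37 deg C. Luminescence was read 10 min after detection reagent.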
ELG1 genotoxic = induces genotoxicity in HEK293T cells with luciferase-tagged ELG1; HEK293T ELG1-luciferase reporter, luminescence, 16 h; Potency, µM (series often up to 46 µM), for inactives: at the top dose activity change, positive = activation, usual class: activators; 1.3% of 330,000 active; also: % of control where 0% means no effect; nearly all actives have a fitted effect of over 60% in size
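Reporter readout depends on ELG1 protein level, which increases with genetic stress. After 16 hr compound exposure at 37 °C, luciferase activity was quantified using ONE-Glo.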
SMN2 splice enh = enhancers of SMN2 splice variant expression | AID 1458 | Potency, µM (titrated, usually from 46.1 µM), for the others: top-dose activity change, positive = activation, hits mostly activators | 2.8% of 210,000 active | HEK293 SMN2-luciferase splicing reporter, luminescence, 30-36 h; also: % of control where 0% means no effect; nearly all actives have a fitted effect of over 55% in size
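HEK293 cells carry an SMN2 […]–luciferase reporter in which exon 7 inclusion puts luciferase in frame. Cells were plated 10-12 h before compound addition, then incubated 30-36 h at 37C. ONE-Glo luminescence was read; sodium butyrate at 4.5 mM final served as control.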
Rab9 prom act = Rab9 promoter activation; Huh7 Rab9 promoter-luciferase reporter, luminescence, 24 h; Potency, µM (series often up to 9.22 µM), for the others: top-dose activation, negative = inhibition, hits mostly activators; 2.8% of 320,000 active; AID 485297; also: % of control where 0% means no effect; nearly all actives have a fitted effect of over 60% in size
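Luciferase signal after 10 min detection reagent at ambient indicates Rab9 promoter upregulation; stably transfected Huh7 cells were treated 24 h with compound in DMSO at 37 °C, 5% CO2.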
FLuc counter = counter-screen for miR-21 project: firefly luciferase inhibitors or activators; P08659; purified FLuc, Km substrates, luminescence inhibition; Potency, µM (titrated, usually from 57.5 µM), without a hit: at the highest dose activity change, negative = inhibition, most hits filed as inhibitors; 6.9% of 360,000 active;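 also: plate controls were vehicle for no effect and reference inhibitor for full effect; nearly all actives have a fitted effect of over 55% in size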
Target sequence (P08659 whole entry, looked up): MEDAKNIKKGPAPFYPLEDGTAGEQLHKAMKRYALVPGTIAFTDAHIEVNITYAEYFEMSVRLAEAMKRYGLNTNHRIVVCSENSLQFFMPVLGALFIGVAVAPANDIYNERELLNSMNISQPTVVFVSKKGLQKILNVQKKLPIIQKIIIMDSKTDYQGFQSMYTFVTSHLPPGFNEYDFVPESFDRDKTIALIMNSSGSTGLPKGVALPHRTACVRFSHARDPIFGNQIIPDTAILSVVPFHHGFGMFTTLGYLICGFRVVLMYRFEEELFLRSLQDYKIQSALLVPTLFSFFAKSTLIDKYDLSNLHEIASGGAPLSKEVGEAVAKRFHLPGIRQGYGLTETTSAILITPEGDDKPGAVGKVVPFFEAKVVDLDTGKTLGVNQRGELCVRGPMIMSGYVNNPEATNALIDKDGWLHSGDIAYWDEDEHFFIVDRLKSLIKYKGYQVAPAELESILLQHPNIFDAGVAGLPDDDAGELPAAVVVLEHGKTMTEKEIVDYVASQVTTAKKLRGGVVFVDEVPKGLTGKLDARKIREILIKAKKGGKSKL
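Purified P. pyralis luciferase (10nM final) with 10uM D-luciferin and 10uM ATP (Km levels) in 50mM Tris acetate pH 7.5, 10mM Mg acetate, 0.01% Tween-20, 0.05% BSA; qHTS 6-point titration, ~60 µM downward; luminescence read.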
NPC1 promoter act = NPC1 promoter activation; 2.4% of 320,000 active; Huh7 NPC1 promoter luciferase reporter, 24 h; Potency, µM (doses to about 9.22 µM), for the others: at the top dose activation, most hits filed as activators; also: % of control where 0% means no effect; nearly all actives have a fitted effect of over 60% in size
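Luciferase expression driven by the NPC1 promoter was measured in stably transfected Huh7 cells after a 24 h compound incubation, using a luciferase reagent and a luminescence read.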
The depositor's hits bear a star; ? = inconclusive; nt = no result shown; [ ] = dose if it differs, or a comment. Sampled rows, rich in hits. Any-hit rate of the full collection: about 7.3%. Calls follow the shape of the dose curve; as a rule, active = well fitted curve in the direction sought with a large enough effect; inconclusive = small, poorly fitted or top-dose-only effect, or another doubt; inactive = no such curve, though single readings can be large; an effect the other way counts as inactive or inconclusive. Potency is read from the fitted curve at half-maximal effect.

SMILES	p53 reactivation	ELG1 genotoxic	SMN2 splice enh	Rab9 prom act	FLuc counter	NPC1 promoter act
COc1cc(C(=O)Nc2ccc(NC(=O)c3ccco3)nc2)cc(OC)c1OC	-12.5%	-0.2%	9.3%	8.8%	-0.5%	-2.0%
Cc1nn2c(COc3ccc(NC(=O)c4ccccc4Cl)cc3)nnc2c2ccccc12	13.1%	-5.0%	19.1%	1.6%	6.01µM*	-2.8%
Cc1ccc(C(=O)Nc2c(C(=O)NCc3ccc(Cl)cc3)sc3nc(C)cc(C)c23)cc1	nt	nt	10.1%	nt	-1.5%	nt
Cc1ccc2nc(-c3ccc(NC(=O)COC(=O)c4ccc(=O)[nH]c4)cc3)sc2c1	?	2.31µM*	1.58µM*	0.562µM*	3.38µM*	0.355µM*
CCC(=O)Nc1ccc2oc(-c3cccc(C)c3)nc2c1	0.8%	0.411µM*	0.501µM*	0.282µM*	0.536µM*	0.112µM*
Cc1ccccc1COC(=O)c1ccc(-c2nnn(Cc3ccccc3F)n2)cc1	nt	nt	11.2%	nt	1.1%	nt
CC12C=C(/C=C/CCc3ccco3)C(C)(C1)[C@H](CCc1ccco1)CC2=O (stereo partly drawn)	nt	nt	-3.7%	nt	nt	nt
CCOC(=O)c1[nH]c2ccc(C)cc2c1N	?	?	11.2µM*	2.51µM*	5.36µM*	2.24µM*
C/C(=N\OC(=O)c1ccc(F)cc1)c1sc(-c2ccccc2)nc1C	?	?	20µM*	1.58µM*	4.8%	2µM*
Cc1ccc(NC(=O)c2sc3ccccc3c2Cl)cc1	nt	nt	8.91µM*	nt	1.2µM*	nt
COc1ccc(NC(=O)c2cc(C3CC3)nc3c2c(C)nn3-c2ccc(C)cc2)cc1OC	nt	nt	nt	nt	-1.6%	nt
COc1cccc([C@@H]2Oc3ccc(OC)cc3C[C@H]2OC(=O)N[C@H]2CCCc3ccccc32)c1	nt	nt	-3.1%	nt	nt	nt
O=[N+]([O-])c1cccc(/C=N/Nc2nccnc2Cl)c1	13.4%	?	?	2µM*	12µM*	2.82µM*
CCC(=O)Oc1ccc(C2Nc3ccccc3-c3nnc(SC)nc3O2)cc1 (stereo not drawn)	nt	nt	-1.1%	nt	-14.3%	nt
O=[N+]([O-])c1ccc(-c2nc(=S)c3c(o2)CCCC3)cc1	11.3%	3.3%	13.1%	29.1%	?	30.0%
COC(=O)c1c(-c2ccccc2)csc1NC1=NS(=O)(=O)c2ccccc21	?	?	0.562µM*	2.51µM*	0.601µM*	24.6%
Cc1onc(-c2ccccc2)c1CNC(=O)Nc1ccccc1	-3.4%	-3.0%	nt	1.8%	-0.2%	2.1%
Cc1ccc(NC(=O)CN(C)C(=O)COC(=O)[C@@H](NC(=O)c2ccccc2F)C(C)C)cc1	4.9%	13.3%	nt	nt	nt	nt
Cc1[nH]n(-c2ccccc2)c(=O)c1C(=O)Nc1ccccc1	24.6%	9.2%	nt	12.5%	16.9µM*	0.2%
CCC(C)NC(=O)c1ccc2c(Cl)c3c(nc2c1)CCC3 (stereo not drawn)	18.1%	?	nt	2.51µM*	4.78µM*	2.82µM*
NC(=O)CCCCn1ccc(NC(N)=NCC(F)(F)F)n1	nt	nt	-10.7%	nt	nt	nt
Cn1cccc1/C=N/NC(=O)c1cc2ccccc2cc1O	23.2%	?	nt	?	19µM*	?
CCCC(=O)N1c2ccccc2[C@@H](N(C(C)=O)c2ccccc2)C[C@H]1C	-3.3%	0.1%	6.5%	5.2%	0.5%	-2.0%
CCCCCN(C(=O)CCC(=O)OCC(=O)c1ccc(C(C)(C)C)cc1)c1c(N)n(CCCC)c(=O)[nH]c1=O	10.4%	-2.1%	nt	24.4%	?	18.3%
COc1cc(O)c(C(=O)/C=C/c2ccccc2)c(OC)c1	?	5.5%	-29.9%	15.5%	10.7µM*	4.3%
SMILES	p53 reactivation	ELG1 genotoxic	SMN2 splice enh	Rab9 prom act	FLuc counter	NPC1 promoter act
CCCCNC(=O)C1CCN(S(=O)(=O)CCC)CC1	nt	nt	nt	nt	-0.8%	nt
COc1cc2c(cc1OC)C(COc1cc(C)cc(C)c1)N(C(C)=O)CC2 (stereo not drawn)	-3.9%	-0.5%[9.26 µM]	nt	-3.7%	-1.3%	-7.2%
COc1cc(CCC(=O)NCc2ccc3c(c2)CCN3C(=O)c2cccc(C)c2)cc(OC)c1OC	nt	nt	nt	nt	-10.9%	nt
CCCn1nnc(NC(=O)c2ccc(OCC)c(Cl)c2)n1	10.1%	9.9%	3.2%	23.1%	6.5%[2.3 µM]	2.7%
COc1ccc(OCC(=O)c2c(O)c3ccccc3oc2=O)cc1	7.3%	8.5%	nt	2.1%	16.9µM*	-0.4%
CCOC(=O)Nc1nnc(/C=C/c2ccc(OC)cc2)s1	6.6%	15.5%	7.2%	-0.3%	13.5µM*	8.4%
O=C(Nc1ccccc1)N(O)c1ccc(Cl)cc1	?	?	?	3.55µM*	12µM*	?
COc1ccc(/C=C2/SC(=S)N(CCCC(=O)Nc3ccccc3C(=O)O)C2=O)cc1	-17.3%	-14.2%	nt	-8.4%	26.9µM*	-19.5%
O=C(NC1CCCC1)c1ccc(CSc2nc3cccnc3n2Cc2ccc(F)cc2)cc1	nt	nt	nt	nt	-8.4%	nt
Nc1nnc2c(n1)[nH]c1ccccc12	nt	nt	-10.9%	nt	-4.4%	nt
CCOc1ccc2nc(NC(=O)CN3C(=O)NC4(CCCC4)C3=O)sc2c1	19.2%	?	nt	24.6%	6.75µM*	11.0%
O=C(NCc1cccc(Cl)c1)C1CCCN(c2ncnc3onc(-c4ccc(F)cc4)c23)C1 (stereo not drawn)	nt	nt	nt	nt	-10.1%	nt
Brc1cccc(-c2cnn3c(-c4ccccc4)cc(-c4ccccc4)nc23)c1	nt	nt	-9.6%	nt	-2.0%	nt
COc1ccc2c(=O)c(Oc3ccc(C(=O)O)cc3)c(C(F)(F)F)oc2c1	-12.0%	?	2.51µM*	?	?	?
Fc1cccc(/C=N/Nc2nncc3ccccc23)c1	nt	0.731µM*	nt	?	0.601µM*	0.316µM*
CCn1c(=O)cc(OCC(=O)N2CCN(c3ccc(C)cc3)C(C)C2)c2ccccc21 (stereo not drawn)	nt	nt	15.3%	nt	-10.6%	nt
N/C(=N\OC(=O)c1ccc(Cl)c([N+](=O)[O-])c1)c1ccccc1	?	12.9%	nt	27.9%	12µM*	-4.8%
COc1ccc(-c2csc(NC(=O)c3ccccc3F)c2C(=O)O)cc1	11.1%	-3.9%	nt	16.6%	23.9µM*	?
Cc1ccc(NC(=S)/N=C(\N)Nc2nc(C)c3ccccc3n2)cc1C	?	-1.5%	-28.9%	-9.6%	10.7µM*	-8.3%
CCOC(=O)C1=C(COC(=O)/C=C/c2ccccc2F)NC(=O)NC1C (stereo not drawn)	-0.9%	10.0%	nt	1.6%	3.8%	-3.5%
CCc1nc2ccc(C(=O)NCCc3ccc(SC)cc3)cc2nc1CC	nt	nt	nt	nt	0.5%	nt
COc1ccc(-c2cc(N3C(=O)Nc4ccccc4N3O)n[nH]2)cc1OC	18.4%	5.3%	7.3%	-0.5%	?	-1.6%
O=C(c1ccccc1)c1ccc(COC(=O)c2cnccn2)cc1	14.1%	6.2%	4.0%	-1.5%	23.9µM*	-0.3%
